Screening results (PubChem)
An excerpt weighted towards active compounds, which were near 3% of everything screened.
GALK inh – qHTS Assay for Inhibitors of Human Galactokinase (GALK); P51570; Purified GALK, Kinase-Glo residual ATP luminescence; Potency, µM (highest dose often 57.5 µM), hits mostly inhibitors; hit rate 0.007% among 270,000; AID 1868, 2009
Target sequence (P51570 whole entry, looked up): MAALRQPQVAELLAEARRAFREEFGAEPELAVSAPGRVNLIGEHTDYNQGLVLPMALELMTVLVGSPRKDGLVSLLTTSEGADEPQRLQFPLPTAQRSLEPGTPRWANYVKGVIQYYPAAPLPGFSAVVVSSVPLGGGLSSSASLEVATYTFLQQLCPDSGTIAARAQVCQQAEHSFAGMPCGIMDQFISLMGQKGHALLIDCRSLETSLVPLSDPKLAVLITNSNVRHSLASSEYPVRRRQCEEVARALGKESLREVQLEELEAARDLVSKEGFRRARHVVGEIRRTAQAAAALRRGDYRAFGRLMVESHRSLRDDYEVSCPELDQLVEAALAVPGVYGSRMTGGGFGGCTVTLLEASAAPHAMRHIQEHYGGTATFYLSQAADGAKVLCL
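Quantitative HTS: GALK 5 nM, ATP 35 uM, galactose 100 uM, 1 h room temperature, then luciferase-based ATP detection.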
TrxR1 inh – qHTS Assay for Inhibitors of Mammalian Selenoprotein Thioredoxin Reductase 1 (TrxR1): qHTS. recombinant rTrxR1, NADPH fluorescence consumption, selenite substrate. Potency, µM (top dose mostly 114 µM), actives largely listed as inhibitors. hit rate 1% among 390,000; note: nearly all actives have a fitted effect of over 65% in size
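Rat TrxR1 (90 nM in the dispensed reagent) was pre-reduced with 400 uM NADPH for 5 min at room temperature, then incubated with compound for 15 min. After 400 uM selenite was added, NADPH fluorescence (Ex 340/Em 450 nm) was followed for 8 min.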
Nrf2 inh – Nrf2 qHTS screen for inhibitors; A549 ARE-Fluc reporter, luciferase luminescence, 18-24 h; Potency, µM (doses to about 46 µM), usual class: inhibitors; hit rate 2.1% among 360,000; note: nearly all actives have a fitted effect of over 60% in size
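Concentration-response testing used A549 ARE_Fluc cells at 5000 cells/well. Following an 18-24 h compound incubation, viability was read by fluorescence (Ex 405/Em 525) and luciferase output by luminescence.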
Nrf2 ARE act – qHTS of Nrf2 Activators; hit rate 0.31% among 410,000; AREc32 ARE-luciferase reporter (MCF7-derived line), luminescence, 24 h; Potency, µM (titrated, usually from 46.1 µM), most hits filed as activators; note: nearly all actives have a fitted effect of over 65% in size
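Steps: seed AREc32_Fluc cells (1000/well, 5% FBS OPTI-MEM); incubate overnight at 37 deg C; add 23 nL compound; incubate 24 hr; add Steady-Glo; hold 30 min RT; read luminescence.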
A549 tox-1 – Nrf2 qHTS screen for inhibitors: counterscreen for cytotoxicity; A549 ARE-Fluc cells, CellTiter-Fluor viability, 18-24 h; Potency, µM (doses to about 46 µM), most hits filed as inhibitors; hit rate 0.16% among 390,000; AID 504648, 2011
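A549 ARE-Fluc cells in 5% FBS OPTI-MEM, 5000 cells/well, rested 2 h then exposed to compounds in concentration-response for 18-24 h at 37 °C. Viability by CellTiter-Fluor fluorescence (Ex 405/Em 525) after 30 min; luciferase luminescence (BugLite, 15 min, RT) read afterwards.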
TrxR1 substrate – qHTS Assay for Substrates of Mammalian Selenoprotein Thioredoxin Reductase 1 (TrxR1): qHTS; hit rate 0.01% among 390,000; purified TrxR1 substrate turnover, NADPH consumption readout; Potency, µM (doses to about 114 µM); AID 588456, 2011; note: nearly all actives have a fitted effect of over 50% in size
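Rat TrxR1, dispensed at 90 nM, was prereduced with 400 uM NADPH (final) for 5 min at ~22 deg C, then incubated with compound 15 min before 400 uM selenite. A first-read NADPH fluorescence drop versus no-compound background flagged substrates.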
FLuc counter 3 – Nrf2 qHTS screen for inhibitors: Purified Fluc Biochemical Counterscreen for Hit Validation | Potency, µM (series often up to 57.5 µM), usual class: inhibitors | purified firefly luciferase, luminescence inhibition | shares compounds with Nrf2 inh | AID 720522, 2013 | hit rate 4% among 1,400; note: nearly all actives have a fitted effect of over 65% in size
A549 tox-2 – Nrf2 qHTS screen for inhibitors: A549 ARE-Fluc Cytotoxicity Counterscreen for Hit Validation; A549 ARE-Fluc cells, cytotoxicity counterscreen; Potency, µM (titrated, usually from 46.1 µM), usual class: inhibitors; hit rate 2% among 1,400; shares compounds with Nrf2 inh;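 note: cells exposed to compounds for 18 to 24 hours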
ARE-Fluc inh – Nrf2 qHTS screen for inhibitors: Nrf2 A549 ARE-Fluc Confirmation Assay for Hit Validation; shares compounds with Nrf2 inh; A549 ARE-firefly luciferase reporter, luminescence; Potency, µM (top dose mostly 46.1 µM), most hits filed as inhibitors; hit rate 74% among 1,400; note: nearly all actives have a fitted effect of over 65% in size
Large screens that a line does not name were inactive (follow-up assays come after a bar, where shown). Calls come from the whole dose curve; as a rule, active = well fitted curve in the direction sought with a large enough effect; inconclusive = small, poorly fitted or top-dose-only effect, or another doubt; inactive = no such curve, though single readings can be large; an effect the other way counts as inactive or inconclusive.

Nc1ccc(-c2cc3ccccc3oc2=O)cc1	Nrf2 inh 1.3µM | FLuc counter 3 8.5µM | A549 tox-2 inactive | ARE-Fluc inh 1.5µM
O=S(=O)(NCc1ccncc1)c1ccc(Br)s1	Nrf2 inh 1.46µM | FLuc counter 3 inactive | A549 tox-2 inactive | ARE-Fluc inh 1.46µM
O=C(/C=C/c1ccc(OC(F)F)cc1)OCC(=O)N1CCN(C(=O)c2ccco2)CC1	none
Cc1onc(-c2ccccc2)c1C(=O)NC(=S)NNC(=O)c1ccccc1O	Nrf2 inh inconclusive
CC(CC(=O)N1CCN(c2cccc(Cl)c2)CC1)S(=O)(=O)c1ccc2c(c1)NC(=O)CO2 (configuration not stated)	Nrf2 inh 6.51µM, A549 tox-1 inconclusive | FLuc counter 3 inactive | A549 tox-2 inactive | ARE-Fluc inh 23.1µM
CN(CCc1ccccc1)C(=O)c1ccc(NC(=O)Cc2ccc(NC(=O)C3CCCN(C(=O)CCc4ccccc4)C3)cc2)cc1 (configuration not stated)	Nrf2 inh 1.3µM (no result: GALK inh) | FLuc counter 3 inactive | A549 tox-2 inactive | ARE-Fluc inh 4.11µM
COc1ccc(C)cc1NC(=O)C(Cc1ccccc1)NS(=O)(=O)c1ccc(Br)s1 (configuration not stated)	Nrf2 inh inconclusive (no result: GALK inh)
COc1cccc(C(=O)Nc2cccc(-c3nc4ncccc4o3)c2C)c1	Nrf2 inh inconclusive
Cc1cc(C)cc(NC(=O)Cn2cc(C(=O)c3ccccc3)c(=O)c3ccc(C)nc32)c1	none (no result: GALK inh)
Cc1csc2nc(COc3ccc(NC(=O)c4ccccc4F)cc3)cc(=O)n12	none (no result: GALK inh)
COc1ccc(C2c3c(ncn(CCCN4CCOCC4)c3=N)Oc3ccc4ccccc4c32)cc1OC (configuration not stated)	A549 tox-1 inconclusive
O=C(COC(=O)c1ccc[nH]c1=O)Nc1ccc(N2CCCCC2)cc1	Nrf2 inh 2.3µM (no result: GALK inh) | FLuc counter 3 11µM | A549 tox-2 inactive | ARE-Fluc inh 4.1µM
COc1ccc(/C=N/NC(=O)c2ccc(CSc3nc(C)cc(C)n3)cc2)c(OC)c1OC	none
COc1ccc(CN(C)C(=O)/C=C/c2ccc(S(=O)(=O)N3CCCCCC3)cc2)cc1	Nrf2 inh 9.2µM (no result: GALK inh) | FLuc counter 3 inactive | A549 tox-2 inactive | ARE-Fluc inh inconclusive
Cc1oc(-c2ccc(Cl)cc2)nc1CN1CCCC(C(=O)N2CCN(C(=O)c3ccco3)CC2)C1 (configuration not stated)	Nrf2 inh 3.3µM | FLuc counter 3 inactive | A549 tox-2 inactive | ARE-Fluc inh 6.5µM
Cc1ccc(Oc2ncccc2NC(=O)CC2(CC(=O)O)CCCC2)c2c1CCC2	none
N/C(=N\OC(=O)c1cccc(C(F)(F)F)c1)c1cnccn1	Nrf2 inh inconclusive, Nrf2 ARE act inconclusive
COc1cccc(-c2nc(CS(=O)CC(=O)O)c(C)o2)c1 (configuration not stated)	none
O=C(NCc1ccccn1)c1ccc(CS(=O)(=O)Cc2ccc(Cl)cc2)o1	TrxR1 inh inconclusive
Cn1cccc1C(=O)NC(=O)COC(=O)CNC(=O)c1ccc(Cl)cc1Cl	Nrf2 inh 2.6µM | FLuc counter 3 inconclusive | A549 tox-2 inactive | ARE-Fluc inh 7.3µM
CCc1ccc(C(=O)c2cn(CC(=O)Nc3ccc(F)cc3)c3ccc(F)cc3c2=O)cc1	Nrf2 inh inconclusive, A549 tox-1 inconclusive (no result: GALK inh)
Cc1nc2ccc(NS(=O)(=O)c3ccc(F)c(C)c3)cc2[nH]1	Nrf2 inh 8.2µM | FLuc counter 3 inactive | A549 tox-2 inactive | ARE-Fluc inh 5.8µM
CCCCOc1cccc(C(=O)Nc2ccc3oc(-c4cccnc4)nc3c2)c1	Nrf2 inh 6.5µM (no result: GALK inh) | FLuc counter 3 inactive | A549 tox-2 inactive | ARE-Fluc inh 7.3µM
CCC[C@H]1NC(=O)[C@H](C)N(C)C(=O)C(C)(C)C(=O)C(C)NC(=O)[C@H](Cc2ccc(OC)cc2)N(C)C(=O)[C@H](C(C)C)N(C)C(=O)CNC(=O)[C@H](CC(C)C)N(C)C(=O)CNC(=O)[C@H]([C@@H](C)CC)OC(=O)[C@H]1C (some centres not stated)	Nrf2 inh 1.03µM, A549 tox-1 1.46µM (no result: GALK inh) | FLuc counter 3 inactive | A549 tox-2 inconclusive | ARE-Fluc inh 1.84µM
CC1Cc2cc(S(=O)(=O)NCc3ccccc3)ccc2N1C(=O)C1CC1 (configuration not stated)	Nrf2 inh inconclusive
COc1ccc(C2C3=C(CC(C)(C)CC3=O)Oc3ncn(Cc4ccco4)c(=N)c32)cc1 (configuration not stated)	TrxR1 inh inconclusive, Nrf2 inh 9.2µM, A549 tox-1 inconclusive | FLuc counter 3 inactive | A549 tox-2 inactive | ARE-Fluc inh inactive
COc1ccc(C2c3c(nc(C)[nH]c3=O)Oc3ccc4ccccc4c32)cc1OC (configuration not stated)	none (no result: GALK inh, TrxR1 inh, Nrf2 ARE act, TrxR1 substrate)
Cn1c(=O)c2cc(S(=O)(=O)Nc3cc(C(=O)O)cc(C(=O)O)c3)ccc2n(C)c1=O	none
COc1cccc2c1C(=O)c1c(O)c3c(c(O)c1C2=O)CC(O)(C(C)=O)CC3OC1CC(N(C)C)C(O)C(C)O1 (configuration not stated)	Nrf2 inh 2.3µM, A549 tox-1 inconclusive (no result: GALK inh) | FLuc counter 3 inactive | A549 tox-2 inconclusive | ARE-Fluc inh 1µM
CCOC(=O)c1c(NC(=O)CC2SC(N)=NC2=O)sc2c1CCCC2 (configuration not stated)	Nrf2 inh 1.64µM | FLuc counter 3 inactive | A549 tox-2 inactive | ARE-Fluc inh inconclusive
Cc1c(Cl)cccc1NC(=O)Cn1cc(C(=O)C2CCCCC2)c2ccccc21	Nrf2 inh 2.91µM (not shown: GALK inh) | FLuc counter 3 inactive | A549 tox-2 inactive
O=C1CCC(C(=O)N2CCOCC2)CN1Cc1ccc(Cl)cc1 (configuration not stated)	none
CC(=O)Nc1ccc(S(=O)(=O)NCCSCc2ccc(Cl)cc2Cl)cc1	Nrf2 inh 9.2µM | FLuc counter 3 inactive | A549 tox-2 inactive | ARE-Fluc inh 10µM
COc1ccc(/C=C2\SC(N)=NC2=O)cc1	Nrf2 inh inconclusive
Cc1cc2[nH]c3c(=O)n(Cc4ccccc4F)ncc3c2s1	none (no result: GALK inh, TrxR1 inh, Nrf2 ARE act, TrxR1 substrate)
CNc1ccc(C(=O)OCC(=O)NC(=O)NC2CCCCC2)cc1[N+](=O)[O-]	none (no result: GALK inh)
Cn1cc(S(=O)(=O)N2CCc3ccccc32)cc1C(=O)NC(C)(C)C	Nrf2 inh 2.1µM (no result: GALK inh) | FLuc counter 3 inactive | A549 tox-2 inactive | ARE-Fluc inh 4.6µM
COc1ccc(-c2ccc3ncnc(NCCc4cnc[nH]4)c3c2)cc1OC	A549 tox-1 inconclusive (no result: GALK inh, TrxR1 inh, Nrf2 ARE act, TrxR1 substrate)
CC(CN(C)C)CN1c2ccccc2Sc2ccccc21 (configuration not stated)	none (no result: GALK inh)
